Rows were chosen to be rich in hits. Some 3.6% of all compounds tested hit in one or more screens of this group.
VDR inhibitor – vitamin D3 receptor (human) inhibition; P11473; VDR-SRC2-3 peptide fluorescence polarization, 2 h; Potency, µM, for the others: max response, negative = inhibition, most hits filed as inhibitors; 0.93% of 400,000 active; AID 504847; also: potency is read from the fitted curve at half-maximal effect; % is scaled to controls: 0 for no effect and ±100 for the full control effect
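FP read-out; VDR + SRC2-3 coactivator peptide; 23 nl compound by pintool; 2 h RT incubation; reagents held at 4 deg C, protected from light.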
Rango complex inh – prevents formation of the Rango-importin beta complex | Q14974 | Rango CFP/YFP FRET sensor + importin beta, 45 min | Potency, µM (top dose mostly 92.2 µM), without a hit: at the highest dose inhibition of complex formation | 0.031% of 340,000 active; calls by dose curve;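 also: potency is read from the fitted curve at half-maximal effect; 0% = DMSO wells and 100% = buffer wells lacking importin beta; nearly all actives have a fitted effect of over 15% in size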
Target sequence (Q14974 whole entry, looked up): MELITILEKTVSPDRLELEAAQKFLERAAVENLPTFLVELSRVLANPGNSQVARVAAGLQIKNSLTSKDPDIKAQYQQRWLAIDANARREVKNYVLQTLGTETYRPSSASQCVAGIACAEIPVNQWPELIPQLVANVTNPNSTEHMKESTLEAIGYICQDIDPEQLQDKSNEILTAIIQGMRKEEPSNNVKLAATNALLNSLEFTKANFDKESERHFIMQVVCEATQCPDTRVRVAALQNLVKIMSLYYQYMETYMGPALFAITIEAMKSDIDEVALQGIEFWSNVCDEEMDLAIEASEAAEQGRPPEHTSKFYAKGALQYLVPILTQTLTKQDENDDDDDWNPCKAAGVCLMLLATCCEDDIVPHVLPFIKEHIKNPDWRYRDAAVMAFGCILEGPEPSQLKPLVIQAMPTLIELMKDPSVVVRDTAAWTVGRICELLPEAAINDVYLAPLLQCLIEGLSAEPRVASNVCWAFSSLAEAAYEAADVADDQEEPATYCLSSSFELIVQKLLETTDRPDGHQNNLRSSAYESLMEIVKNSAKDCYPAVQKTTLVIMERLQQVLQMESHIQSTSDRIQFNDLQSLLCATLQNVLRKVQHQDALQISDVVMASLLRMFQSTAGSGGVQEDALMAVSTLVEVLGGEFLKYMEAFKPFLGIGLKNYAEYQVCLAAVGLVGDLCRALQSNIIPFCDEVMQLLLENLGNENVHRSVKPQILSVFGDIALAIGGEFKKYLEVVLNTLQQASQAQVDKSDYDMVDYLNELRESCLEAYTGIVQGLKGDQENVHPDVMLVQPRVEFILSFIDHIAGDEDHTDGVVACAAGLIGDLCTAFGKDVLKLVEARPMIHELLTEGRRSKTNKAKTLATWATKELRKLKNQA
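Inhibition scored from the CFP 486 nm/YFP 530 nm FRET ratio 45 min after adding 0.125 microM importin beta to 50 nM Rango biosensor preincubated 5 min with compound (room temperature, PBS with DTT, Tween-20, BSA). No-importin wells as positive control.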
Rango dissoc inh – prevents RanGTP from dissociating the Rango-importin beta complex | O95149+P62826 | Biochemical FRET Rango-importin beta, RanGTP-induced dissociation | Potency, µM (series often up to 46.1 µM), inactives show top-dose activity change, negative = inhibition | 0.071% of 340,000 active; calls by dose curve; also: potency is read from the fitted curve at half-maximal effect; % of control where 0% means no effect; nearly all actives have a fitted effect of over 45% in size
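Rango FRET biosensor (snurportin-1 IBB flanked by N-terminal EYFP and C-terminal CFP10) at 0.1 uM, with 0.25 uM importin beta in PBS, 1mM DTT, 0.02% Tween-20, 0.1% BSA. 0.6 uM Ran, 2mM GTP and 0.2 uM RCC1 were then added for 45 min at room temperature. Inhibition read as loss of FRET rise.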
PI5P4Ka inh – blocks human PI5P4K alpha kinase activity; P48426; PI5P4Kalpha enzyme, ADP-Glo luminescence, 60 min; active compounds read low; max response, %; 1.2% of 330,000 active; AID 652105; active = max response of -50% or lower; inconclusive = between -30% and -50%; inactive = -30% or higher; also: value at the top dose of about 77 µM; % is scaled to controls: 0 for no effect and ±100 for the full control effect
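ADP-Glo luminescence end-point read after a 60 min room-temperature kinase reaction of PI5P4Kalpha plus substrate, initiated with ATP at 5 microM final. Buffer: 0.038 M HEPES pH 7.4, EGTA, 0.1% CHAPS, 5% DMSO.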
PLK1 PBD block – blocks phosphopeptide binding to human PLK1 polo-box domain; P53350; 2.8% of 360,000 active; Potency, µM, for the others: max response, negative = inhibition, hits mostly inhibitors; Plk1 PBD binding of FITC phosphopeptide, fluorescence polarization; also: potency is read from the fitted curve at half-maximal effect; series mostly up to about 57 µM; % is scaled to controls: 0 for no effect and ±100 for the full control effect; nearly all actives have a fitted effect of over 65% in size
KAT2A inh – inhibitors of human GCN5L2 histone acetyltransferase; Q92830; GCN5L2 HAT assay, ThioGlo1 CoA-SH fluorescence; Potency, µM (titrated, usually from 58.9 µM), without a hit: at the highest dose activity change, negative = inhibition, hits mostly inhibitors; 0.21% of 390,000 active; AID 504327; also: potency is read from the fitted curve at half-maximal effect; % is scaled to controls: 0 for no effect and ±100 for the full control effect
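Enzyme at 20nM final was mixed with library compounds for 15 min at room temperature. Peptide H3(1-25) at 75uM, acetyl-CoA at 70uM and ThioGlo1 at 50uM were then added. Plates were read immediately and after 20 min (Ex340nm/Em540nm).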
The depositor's hits bear a star; ? = inconclusive; / = no result shown. Unless noted, calls follow the shape of the dose curve; as a rule, active = well fitted curve in the direction sought with a large enough effect; inconclusive = small, poorly fitted or top-dose-only effect, or another doubt; inactive = no such curve, though single readings can be large; an effect the other way counts as inactive or inconclusive.

SMILES | VDR inhibitor | Rango complex inh | Rango dissoc inh | PI5P4Ka inh | PLK1 PBD block | KAT2A inh
CN(Cc1ccco1)c1cc(-c2ccccc2Cl)ncn1 | 45µM* | / | / | / | / | -18%
COc1cc(OC)cc(C(=O)NCc2ccc3c(c2)CCN3C(=O)c2ccccc2)c1 | 17% | / | / | / | / | -7%
CCCOC(=S)N/C(=N\S(=O)(=O)c1ccccc1)c1ccccc1 | -14% | -1% | 10% | / | 28µM* | -3%
Cn1c(=O)c2sccc2n2c(CCCC(=O)Nc3ccc(Oc4ccccc4)cc3)nnc12 | -7% | / | / | / | / | -4%
Cc1occc(=O)c1OCc1c(F)cccc1Cl | -13% | 2% | -12% | -27 | 21µM* | -3%
CCOC(=O)c1c(N)ssc1=S | -26% | ? | -1% | / | 6.7µM* | -15%
O=c1[nH]c(=O)c2[nH]c(=S)[nH]c2[nH]1 | ? | ? | -20% | -86* | 8.4µM* | /
CN1c2ccccc2C(C)(C)C12C=Nc1c(ccc3ccccc13)O2 (stereo not drawn) | -19% | 0% | -6% | 11 | -5% | ?
O=c1c(Cl)c(O)c2cccc3c4ccccc4n1c23 | ? | 2% | -12% | -57* | -27% | -14%
O=c1cc(CSc2nnc3ccccn23)c2c(ccc3ccccc32)o1 | -11% | -1% | -11% | -9 | 42µM* | -3%
O=C1OC2(c3ccccc31)c1cc(I)c(O)c(I)c1Oc1c2cc(I)c(O)c1I | 4.5µM* | / | / | / | / | 8.9µM*
O=C(O)/C(=C\c1ccc2ccccc2c1)c1cccc2ccccc12 | -29% | 2% | 2% | 3 | 21µM* | /
O=C(NCCCn1ccnc1)C(=O)Nc1ccccc1 | 0% | -2% | -1% | 4 | 30µM* | -5%
CCc1cc2ccc(C)cc2nc1SCC(=O)N1CCN(C(=O)c2ccco2)CC1 | 79µM* | 1% | 8% | -27 | 24µM* | -5%
CCNC(=S)Nc1ccc(OCc2nc3ccccc3s2)cc1 | 71µM* | 3% | 14% | -27 | 9.5µM* | ?
COc1cc(/C=C/c2nc(C#N)c(NC3CCCCC3)o2)cc(OC)c1OC | 0% | / | / | / | / | -28%
CCOc1ccc(-n2c(=S)sc3c(=O)n(-c4ccccc4)c(SC)nc32)cc1 | ? | -3% | 4% | 3 | -16% | -11%
Cc1ccc2nc(CCc3nc4ccc(C)cc4o3)oc2c1 | ? | 0% | 4% | -29 | 6µM* | -2%
Cc1ccc(NC(=S)N/C(=N/S(=O)(=O)c2ccccc2)c2ccccc2)cc1 | -5% | 0% | -25% | 1 | 24µM* | 1%
CN(C)C1CCN(CCCOc2ccc(-c3ccc(C#N)cc3)cc2)C1 (stereo not drawn) | -15% | / | / | / | / | 3%
COc1ccc(C(=O)OC2CC3CC[C@H](C2)N3C(C)=O)cc1OC (stereo partly drawn) | 6% | / | / | / | / | /
CCCC(=O)NC(=S)Nc1sc2c(c1C(N)=O)CCC2 | -3% | -3% | 1% | ? | ? | -3%
Cc1cccc(OCC(=O)Nc2ccc3c4c(cccc24)CC3)c1C | -29% | 0% | 25% | -18 | 27µM* | 2%
Cc1ccc2oc(=O)c3cc(C(=O)Nc4cccc(C#N)c4)sc3c2c1 | -13% | / | / | / | / | -2%
COc1ccc(NC(=O)c2cc3c(s2)-c2c(C)cccc2OC3)c(OC)c1 | 8% | / | / | / | / | -8%
SMILES | VDR inhibitor | Rango complex inh | Rango dissoc inh | PI5P4Ka inh | PLK1 PBD block | KAT2A inh
COc1ccc2c(CNCCc3ccc(SC)cc3)c(C(=O)O)n(Cc3ccc(F)cc3)c2c1 | 10% | / | / | / | / | -11%
O=C(O)/C=C/c1cn(Cc2ccccc2Cl)nc1-c1ccccc1 | ? | 0% | -11% | -16 | 27µM* | -13%
COc1ccc(-n2c(Cc3ccccc3)nnc2SCc2ccc([N+](=O)[O-])cc2)cc1 | -10% | 0% | 4% | -5 | 27µM* | -3%
CC1CCN(S(=O)(=O)c2ccc3c(ccc(=O)n3CC(=O)NCc3ccccc3Cl)c2)CC1 | 2% | / | / | / | / | -17%
C=CCSc1nccc(=O)[nH]1 | ? | -2% | 8% | -18 | 13µM* | 0%
COc1cc(NC(=S)NCCN2CCOCC2)cc(OC)c1OC | -20% | -2% | 6% | 1 | -24% | -19%
Cc1cccc(N2C(=O)c3cccc4c(N(C)CCO)ccc(c34)C2=O)c1 | -1% | ? | ? | / | 11µM* | -19%
Cc1[nH][nH]c(=O)c1C(c1ccc(-c2cccc(C(=O)O)c2)o1)c1c(C)[nH][nH]c1=O | ? | 1% | ? | ? | ? | 0%
O=C(CNC(=O)c1ccco1)Nc1ccc(F)cc1 | -13% | -2% | -19% | -10 | 27µM* | 1%
COc1ccc(-n2sc3ccc(F)cc3c2=O)cc1 | ? | -1% | 0% | -87* | 2.7µM* | 2.8µM*
Cc1cc(C)n(-c2nc(NC(C)C)nc(NC(C)(C)C)n2)n1 | -9% | / | / | / | / | /
Cc1ccc(S(=O)(=O)/C(C#N)=C/c2c(N3CCC(C(N)=O)CC3)nc3ccccn3c2=O)cc1 | -15% | ? | 13µM* | 0 | -8% | -9%
CCNc1ncc2nc(C)c(=O)n(Cc3cccs3)c2n1 | -1% | / | / | / | / | -15%
Cc1cc(C)cc(N2C(=O)c3nccnc3C2=O)c1 | -19% | 1% | 28% | 4 | -12% | 3%
Cc1cc2c(s1)c(C#N)c(C(=O)NCc1ccccc1F)n2C | / | / | / | / | / | -5%
Cn1cnc([N+](=O)[O-])c1NC(C)(C)C | -8% | -1% | -11% | 3 | -7% | -17%
CCC(=O)N(Cc1ccco1)Cc1cc2cccc(C)c2n2nnnc12 | 19% | 1% | 32% | 4 | -1% | 2%
